Source: article PMC7862700, “An all-to-all approach to the identification of sequence-specific readers for epigenetic DNA modifications on cytosine”

Tests used:
Assay in all cases: DAPPL (digital affinity profiling via proximity ligation, sequencing); 10 mM Tris-HCl pH 7.5, 50 mM NaCl, 1 mM DTT, 4% glycerol, room temperature, 30 min; GST-TFs on glutathione beads, 16-mer random dsDNA library, 0.1% formaldehyde crosslink after washing; high values mean tight binding
Settings in all cases: protein: recombinant; tags: N-terminal GST; dsDNA, one strand shown
[1] = target: T1, ELK1 (Homo sapiens, UniProt P19419 1-428)
T1 sequence: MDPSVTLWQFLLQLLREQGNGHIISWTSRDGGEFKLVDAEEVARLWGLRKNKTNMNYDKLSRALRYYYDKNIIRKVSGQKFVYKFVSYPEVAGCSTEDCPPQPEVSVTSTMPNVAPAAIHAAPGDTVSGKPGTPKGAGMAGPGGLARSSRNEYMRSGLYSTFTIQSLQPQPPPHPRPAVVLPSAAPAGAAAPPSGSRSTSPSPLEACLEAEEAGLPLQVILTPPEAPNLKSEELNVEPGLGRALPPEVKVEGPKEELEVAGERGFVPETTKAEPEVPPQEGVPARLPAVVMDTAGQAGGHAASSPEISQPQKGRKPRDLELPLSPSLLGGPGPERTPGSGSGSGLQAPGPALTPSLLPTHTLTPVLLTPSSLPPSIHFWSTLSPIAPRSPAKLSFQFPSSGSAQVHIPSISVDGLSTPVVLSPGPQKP
Outline: (§1)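 Beads coated with glutathione captured GST-fused human transcription factors that had been expressed in yeast, and the factors were then given DNA barcodes and pooled with a tag-only sample. The pools were incubated with 200 nmole of a random double-stranded 16-mer DNA library in Tris/NaCl/DTT/glycerol buffer for 30 min at room temperature, washed, crosslinked with 0.1% formaldehyde and proximity-ligated with BsaI/T4 ligase at 37 °C for 1 h. PCR amplification and Illumina NextSeq500 sequencing came last. Binding signal is each hexamer's read frequency for a factor divided by its frequency for the tag-only sample.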

[2] = target: T2, GABPA (Homo sapiens, UniProt Q06546 1-454)
T2 sequence: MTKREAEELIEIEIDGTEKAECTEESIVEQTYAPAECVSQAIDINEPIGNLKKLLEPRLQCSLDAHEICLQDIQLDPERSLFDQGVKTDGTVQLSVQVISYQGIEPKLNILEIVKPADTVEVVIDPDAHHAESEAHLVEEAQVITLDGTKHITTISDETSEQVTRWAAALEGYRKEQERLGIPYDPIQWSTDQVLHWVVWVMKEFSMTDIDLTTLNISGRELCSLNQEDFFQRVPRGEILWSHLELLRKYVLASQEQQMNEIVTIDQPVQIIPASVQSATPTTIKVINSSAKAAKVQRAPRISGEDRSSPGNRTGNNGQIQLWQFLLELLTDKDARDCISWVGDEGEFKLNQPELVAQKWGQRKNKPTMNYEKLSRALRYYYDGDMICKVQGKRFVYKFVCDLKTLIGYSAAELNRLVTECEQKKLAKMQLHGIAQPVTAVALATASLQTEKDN
Outline: as §1

[3] = target: SPIB (Homo sapiens, UniProt Q01892 1-262)
Outline: as §1

[4] = target: T3, ELK3 (Homo sapiens, UniProt P41970 1-407)
T3 sequence: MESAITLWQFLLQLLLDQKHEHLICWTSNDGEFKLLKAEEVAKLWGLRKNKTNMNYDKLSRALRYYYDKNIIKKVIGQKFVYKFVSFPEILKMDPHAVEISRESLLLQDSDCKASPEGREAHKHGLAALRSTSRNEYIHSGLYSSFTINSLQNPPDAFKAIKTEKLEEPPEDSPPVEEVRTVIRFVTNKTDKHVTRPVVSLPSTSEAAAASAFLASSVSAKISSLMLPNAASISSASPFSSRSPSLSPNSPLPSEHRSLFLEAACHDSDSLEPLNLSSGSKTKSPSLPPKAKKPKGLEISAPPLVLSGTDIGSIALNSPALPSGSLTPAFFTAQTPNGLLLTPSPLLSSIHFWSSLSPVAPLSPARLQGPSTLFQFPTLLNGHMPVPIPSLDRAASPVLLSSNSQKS
Outline: as §1

[5] = target: ETV5 (Homo sapiens, UniProt P41161 1-510)
Outline: as §1

[6] = target: T4, SPIC (Homo sapiens, UniProt Q8N5J4 1-248)
T4 sequence: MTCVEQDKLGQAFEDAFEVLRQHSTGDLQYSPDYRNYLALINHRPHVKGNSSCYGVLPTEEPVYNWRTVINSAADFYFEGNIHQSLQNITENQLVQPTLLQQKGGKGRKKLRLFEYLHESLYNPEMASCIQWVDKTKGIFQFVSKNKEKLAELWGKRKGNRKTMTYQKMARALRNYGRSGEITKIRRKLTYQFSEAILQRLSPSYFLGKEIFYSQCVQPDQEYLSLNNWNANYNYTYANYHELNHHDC
Outline: as §1

[7] = target: ELF4 (Homo sapiens, UniProt Q99607 1-663)
Outline: as §1

[8] = target: T5, ELK4 (Homo sapiens, UniProt P28324-2 1-405)
T5 sequence: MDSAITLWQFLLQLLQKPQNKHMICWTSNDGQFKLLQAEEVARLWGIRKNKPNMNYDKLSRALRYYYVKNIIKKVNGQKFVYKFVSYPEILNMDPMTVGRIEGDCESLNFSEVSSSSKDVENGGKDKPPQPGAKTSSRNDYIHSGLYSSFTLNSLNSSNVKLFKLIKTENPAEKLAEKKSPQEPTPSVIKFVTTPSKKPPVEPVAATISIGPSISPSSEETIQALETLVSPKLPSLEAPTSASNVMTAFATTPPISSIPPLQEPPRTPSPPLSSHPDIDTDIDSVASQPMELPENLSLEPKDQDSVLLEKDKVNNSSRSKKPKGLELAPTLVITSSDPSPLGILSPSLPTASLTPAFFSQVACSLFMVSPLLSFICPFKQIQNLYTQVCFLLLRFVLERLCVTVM
Outline: as §1

[9] = target: T6, ELF3 (Homo sapiens, UniProt P78545 1-371)
T6 sequence: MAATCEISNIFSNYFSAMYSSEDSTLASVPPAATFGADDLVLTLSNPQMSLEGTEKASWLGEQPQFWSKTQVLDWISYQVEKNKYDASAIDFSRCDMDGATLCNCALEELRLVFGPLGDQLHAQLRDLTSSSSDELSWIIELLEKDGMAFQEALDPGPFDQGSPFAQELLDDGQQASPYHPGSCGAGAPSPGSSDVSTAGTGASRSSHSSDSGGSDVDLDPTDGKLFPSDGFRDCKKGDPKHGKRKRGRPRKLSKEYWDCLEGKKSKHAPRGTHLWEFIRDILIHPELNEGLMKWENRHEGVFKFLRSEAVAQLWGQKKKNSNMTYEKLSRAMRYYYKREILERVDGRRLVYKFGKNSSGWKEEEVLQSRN
Outline: as §1

[10] = target: T7, ETV3L (Homo sapiens, UniProt Q6ZN32 1-361)
T7 sequence: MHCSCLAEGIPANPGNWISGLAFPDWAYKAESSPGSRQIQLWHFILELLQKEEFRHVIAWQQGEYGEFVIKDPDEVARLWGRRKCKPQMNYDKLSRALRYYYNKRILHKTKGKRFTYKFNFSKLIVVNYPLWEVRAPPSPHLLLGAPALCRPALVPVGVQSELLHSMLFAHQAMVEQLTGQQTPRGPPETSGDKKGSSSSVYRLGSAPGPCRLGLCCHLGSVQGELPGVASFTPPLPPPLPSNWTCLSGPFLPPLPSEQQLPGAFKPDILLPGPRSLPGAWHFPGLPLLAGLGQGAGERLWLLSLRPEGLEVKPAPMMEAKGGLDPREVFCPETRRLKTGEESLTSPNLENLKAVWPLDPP
Outline: as §1

[11] = target: T8, ETV7 (Homo sapiens, UniProt Q9Y603 1-341)
T8 sequence: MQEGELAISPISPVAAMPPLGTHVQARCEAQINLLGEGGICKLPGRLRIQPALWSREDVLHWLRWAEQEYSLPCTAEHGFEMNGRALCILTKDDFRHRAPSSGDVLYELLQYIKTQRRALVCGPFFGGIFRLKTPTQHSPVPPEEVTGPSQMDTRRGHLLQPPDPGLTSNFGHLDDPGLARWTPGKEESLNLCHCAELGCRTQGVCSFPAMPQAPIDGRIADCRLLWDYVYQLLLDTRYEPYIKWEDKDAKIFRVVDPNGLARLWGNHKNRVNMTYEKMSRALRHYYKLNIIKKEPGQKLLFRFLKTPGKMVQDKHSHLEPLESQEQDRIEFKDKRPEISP
Outline: as §1

[12] = target: T9, ETV3 (Homo sapiens, UniProt P41162-2 1-143)
T9 sequence: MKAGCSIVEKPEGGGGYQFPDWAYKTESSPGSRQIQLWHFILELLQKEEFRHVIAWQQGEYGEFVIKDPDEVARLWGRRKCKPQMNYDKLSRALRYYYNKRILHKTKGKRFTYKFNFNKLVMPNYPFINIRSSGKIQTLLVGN
Outline: as §1

[13] = target: T10, ERG (Homo sapiens, UniProt P11308 1-479)
T10 sequence: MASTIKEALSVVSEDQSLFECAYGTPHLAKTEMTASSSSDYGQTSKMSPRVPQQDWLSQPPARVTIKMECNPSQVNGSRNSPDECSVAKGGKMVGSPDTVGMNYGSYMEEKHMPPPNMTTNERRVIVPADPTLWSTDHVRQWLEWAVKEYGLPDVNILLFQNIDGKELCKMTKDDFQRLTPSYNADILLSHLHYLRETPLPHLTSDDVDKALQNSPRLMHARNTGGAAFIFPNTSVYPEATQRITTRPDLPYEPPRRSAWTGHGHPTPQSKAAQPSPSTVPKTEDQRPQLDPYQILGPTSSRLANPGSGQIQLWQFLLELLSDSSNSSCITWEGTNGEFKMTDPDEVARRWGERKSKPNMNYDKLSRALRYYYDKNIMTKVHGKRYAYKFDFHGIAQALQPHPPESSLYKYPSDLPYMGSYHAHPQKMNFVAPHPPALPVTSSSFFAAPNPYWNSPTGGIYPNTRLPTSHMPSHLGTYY
Outline: as §1

[14] = target: ELF1 (Homo sapiens, UniProt P32519 1-619)
Outline: as §1

[15] = target: ETV6 (Homo sapiens, UniProt P41212 1-452)
Outline: as §1

Sequence of ETV5 (P41161 whole entry): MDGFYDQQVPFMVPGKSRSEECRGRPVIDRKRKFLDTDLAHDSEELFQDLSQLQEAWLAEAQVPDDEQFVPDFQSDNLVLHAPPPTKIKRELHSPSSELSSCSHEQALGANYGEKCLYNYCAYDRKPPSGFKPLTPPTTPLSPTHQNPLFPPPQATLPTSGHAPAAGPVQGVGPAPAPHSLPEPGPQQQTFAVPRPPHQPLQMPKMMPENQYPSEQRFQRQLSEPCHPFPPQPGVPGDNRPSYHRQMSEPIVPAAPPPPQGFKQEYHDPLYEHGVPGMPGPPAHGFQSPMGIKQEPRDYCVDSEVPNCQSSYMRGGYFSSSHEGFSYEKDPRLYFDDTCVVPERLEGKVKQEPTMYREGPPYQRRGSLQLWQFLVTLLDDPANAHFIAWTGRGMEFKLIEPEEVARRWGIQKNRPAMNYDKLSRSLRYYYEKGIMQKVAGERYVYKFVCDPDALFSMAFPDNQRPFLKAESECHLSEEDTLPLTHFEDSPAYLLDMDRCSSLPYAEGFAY
Sequence of ELF4 (Q99607 whole entry): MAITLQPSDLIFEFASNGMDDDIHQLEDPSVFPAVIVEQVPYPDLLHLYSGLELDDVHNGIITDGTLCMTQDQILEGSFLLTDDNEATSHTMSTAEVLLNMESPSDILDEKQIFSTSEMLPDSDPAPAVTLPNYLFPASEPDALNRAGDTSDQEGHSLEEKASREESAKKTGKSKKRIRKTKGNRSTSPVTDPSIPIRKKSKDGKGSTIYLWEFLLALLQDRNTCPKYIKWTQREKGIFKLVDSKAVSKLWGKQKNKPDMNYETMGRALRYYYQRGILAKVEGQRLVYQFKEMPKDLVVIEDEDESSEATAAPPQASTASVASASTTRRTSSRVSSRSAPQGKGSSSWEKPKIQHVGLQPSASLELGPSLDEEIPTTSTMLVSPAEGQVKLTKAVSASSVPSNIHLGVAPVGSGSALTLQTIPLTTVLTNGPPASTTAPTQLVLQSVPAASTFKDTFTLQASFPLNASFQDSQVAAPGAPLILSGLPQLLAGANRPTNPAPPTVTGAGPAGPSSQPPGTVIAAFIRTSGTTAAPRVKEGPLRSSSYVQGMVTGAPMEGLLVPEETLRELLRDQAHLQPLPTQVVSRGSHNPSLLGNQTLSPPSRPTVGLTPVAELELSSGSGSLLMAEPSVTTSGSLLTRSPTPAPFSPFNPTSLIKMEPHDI
Sequence of ELF1 (P32519 whole entry): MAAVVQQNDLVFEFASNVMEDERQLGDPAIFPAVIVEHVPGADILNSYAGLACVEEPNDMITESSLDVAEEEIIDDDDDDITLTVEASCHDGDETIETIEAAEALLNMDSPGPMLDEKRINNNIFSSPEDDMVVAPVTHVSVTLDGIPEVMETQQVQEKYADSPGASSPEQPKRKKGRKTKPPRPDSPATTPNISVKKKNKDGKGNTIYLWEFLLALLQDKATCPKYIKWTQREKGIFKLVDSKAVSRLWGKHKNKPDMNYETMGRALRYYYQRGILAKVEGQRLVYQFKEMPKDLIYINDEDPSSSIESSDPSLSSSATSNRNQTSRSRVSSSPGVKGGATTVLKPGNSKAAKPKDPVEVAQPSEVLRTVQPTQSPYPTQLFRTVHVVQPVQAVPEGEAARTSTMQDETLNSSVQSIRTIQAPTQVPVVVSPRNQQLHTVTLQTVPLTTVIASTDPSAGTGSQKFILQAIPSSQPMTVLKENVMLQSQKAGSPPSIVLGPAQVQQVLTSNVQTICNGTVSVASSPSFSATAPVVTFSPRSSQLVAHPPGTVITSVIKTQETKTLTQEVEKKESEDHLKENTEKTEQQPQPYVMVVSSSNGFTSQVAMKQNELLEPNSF
Sequence of SPIB (Q01892 whole entry): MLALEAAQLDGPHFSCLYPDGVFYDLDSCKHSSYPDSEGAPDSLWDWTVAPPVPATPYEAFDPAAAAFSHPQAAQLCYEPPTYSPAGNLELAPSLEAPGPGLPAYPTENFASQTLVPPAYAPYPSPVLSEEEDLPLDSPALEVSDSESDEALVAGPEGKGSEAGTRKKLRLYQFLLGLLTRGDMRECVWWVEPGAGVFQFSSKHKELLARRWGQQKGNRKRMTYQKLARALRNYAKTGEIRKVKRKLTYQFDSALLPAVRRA
Sequence of ETV6 (P41212 whole entry): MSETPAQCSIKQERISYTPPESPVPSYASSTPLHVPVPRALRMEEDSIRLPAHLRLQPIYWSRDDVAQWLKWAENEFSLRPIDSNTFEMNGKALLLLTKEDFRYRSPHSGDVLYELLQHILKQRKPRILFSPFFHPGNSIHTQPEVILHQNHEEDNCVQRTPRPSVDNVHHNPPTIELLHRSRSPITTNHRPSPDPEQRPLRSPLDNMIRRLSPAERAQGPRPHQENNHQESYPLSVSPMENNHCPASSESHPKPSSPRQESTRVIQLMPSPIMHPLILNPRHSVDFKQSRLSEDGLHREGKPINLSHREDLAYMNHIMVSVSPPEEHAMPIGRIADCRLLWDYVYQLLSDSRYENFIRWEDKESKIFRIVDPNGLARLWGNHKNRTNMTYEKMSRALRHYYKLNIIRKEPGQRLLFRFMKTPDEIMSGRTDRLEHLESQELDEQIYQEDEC

Row | Sequence | binding signal [1] | binding signal [2] | binding signal [3] | binding signal [4] | binding signal [5] | binding signal [6] | binding signal [7] | binding signal [8] | binding signal [9] | binding signal [10] | binding signal [11] | binding signal [12] | binding signal [13] | binding signal [14] | binding signal [15]
1 | CGCGCG | 1.07 fold enrichment (6-mer frequency, TF over GST control) | 1.05 fold enrichment (6-mer frequency, TF over GST control) | 1.11 fold enrichment (6-mer frequency, TF over GST control) | 1.04 fold enrichment (6-mer frequency, TF over GST control) | 1.01 fold enrichment (6-mer frequency, TF over GST control) | 1.14 fold enrichment (6-mer frequency, TF over GST control) | 1 fold enrichment (6-mer frequency, TF over GST control) | 1.14 fold enrichment (6-mer frequency, TF over GST control) | 1.06 fold enrichment (6-mer frequency, TF over GST control) | 1.07 fold enrichment (6-mer frequency, TF over GST control) | 1.03 fold enrichment (6-mer frequency, TF over GST control) | 1.1 fold enrichment (6-mer frequency, TF over GST control) |  |  | 
2 | ACTCAG |  |  |  |  | 1.03 fold enrichment (6-mer frequency, TF over GST control) | 1.11 fold enrichment (6-mer frequency, TF over GST control) | 1.08 fold enrichment (6-mer frequency, TF over GST control) |  | 1.02 fold enrichment (6-mer frequency, TF over GST control) | 1.01 fold enrichment (6-mer frequency, TF over GST control) | 1.05 fold enrichment (6-mer frequency, TF over GST control) |  | 1.06 fold enrichment (6-mer frequency, TF over GST control) | 1.07 fold enrichment (6-mer frequency, TF over GST control) | 1.05 fold enrichment (6-mer frequency, TF over GST control)
